Screening results from PubChem.
TRPM1 prom inh: reduces MITF-dependent TRPM1 promoter luciferase signal. SK-MEL-5 TRPM1 promoter luciferase, 24 h. inhibition, % at 12.5 µM. 0.83% of 330,000 active. AID 488899;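 active = mean inhibition across replicates of 60% or more, whatever share of single replicates reaches that level; inconclusive = some that reach 60%, reason not given; inactive = mean inhibition across replicates below 60%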
Shn3 inh set2: inhibitors of Schnurri-3 3'UTR reporter in osteoblasts. inhibition, % at 12.5 µM. 0.52% of 360,000 active. Clone20 osteoblast Shn3 3'UTR firefly luciferase, 24 h. AID 588674;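 active = mean inhibition of at least 75% with every replicate also reaching 75%; inconclusive = mean inhibition at least 75% but some replicate below; inactive = mean inhibition below 75%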;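 also: 0% = median of neutral control wells and 100% = pilot-screen positive control compound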
LMP1 NFkB inh: Epstein-Barr LMP1 NF-kappaB reporter inhibition; AID 504558; LMP1-induced NF-kappaB luciferase reporter cells, luminescence; 0.69% of 350,000 active; inhibition, % at 12.5 µM; in the data active = inhibition above about 41%; inconclusive = no clear call, values can overlap the other calls;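 also: 0% = neutral control wells and 100% = reference inhibitor control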
KKLEB tox: counter-screen for CF NF-kB inhibitors: cytotoxicity. AID 602141. activity change (cytotoxicity), % at 5 µM. KKLEB CF airway cells viability, ATPlite luminescence, overnight; active compounds read low; cells stimulated with P. aeruginosa culture filtrate. 0.36% of 360,000 active;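 active = corrected activity change at or below -50% at 5 µM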
CF NFkB block: cystic fibrosis NF-kB activation inhibition; AID 588850; 0.86% of 360,000 active; inhibition, % at 5 µM; KKLEB NF-kB-GFP reporter, PAF-induced, GFP fluorescence overnight;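 active = at least 50% inhibition at 5 µM, scaled per plate between neutral and stimulator controls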;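 also: PAF is a Pseudomonas aeruginosa culture filtrate used as stimulus; plate controls were PAF-stimulated DMSO wells for no effect and unstimulated DMSO wells for full effect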
Peg3 promoter: Peg3 promoter activity inhibition. HeLa PEG-Prom luciferase reporter, luminescence, overnight. inhibition, % at 20 µM. 1.7% of 360,000 active;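 active = inhibition of at least 50% at 20 µM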
Active calls of the source: *; ? = inconclusive; · = no result given. The list is not random: actives were taken first. Their share in the collection is about 2.9%.

SMILES | TRPM1 prom inh | Shn3 inh set2 | LMP1 NFkB inh | KKLEB tox | CF NFkB block | Peg3 promoter
Clc1cccc(N2CCNCC2)c1Cl | -1 | 1 | -2 | -67* | -2 | -1
O=C1NC(=O)C(Nc2ccccc2)C(=O)N1 | -2 | 5 | 0 | 5 | 0 | -12
O=C1NC2C(=CC(O)C(O)C2O)c2cc3c(cc21)OCO3 (stereo unspecified) | 67* | 90* | 78* | -7 | 78* | 98*
O=C(N/N=C/c1c(O)n(C2CCCCC2)c(=S)[nH]c1=O)c1ccccc1 | 6 | -18 | 10 | 5 | 12 | 2
c1ccc(CCCN2CCN(CCOC(c3ccccc3)c3ccccc3)CC2)cc1 | -23 | -5 | 82* | -9 | -4 | 26
CN1OC[C@@H]2CN[C@H](c3ccc(Br)cc3)C[C@@H]21 | · | -18 | -4 | -4 | -9 | -16
CSc1cccc(NP2(=O)OCC(C)([N+](=O)[O-])CO2)c1 (stereo unspecified) | -4 | 61 | 62* | 17 | 3 | -3
Cn1nc(-c2ccc(OCC(=O)N3CCN(Cc4ccccc4)CC3)cc2)c2ccccc2c1=O | 10 | 89* | 21 | 0 | -5 | 37
COc1ccc(CN2Cc3cnnn3-c3ccccc3C2C#N)cc1 (stereo unspecified) | 98* | -21 | 15 | -3 | 7 | 93*
CCc1nn2c(=O)c(F)c(N3CCNCC3)nc2s1 | · | 3 | · | -12 | 3 | -24
COc1cccc(C(c2nnnn2Cc2ccccc2)N2CCC(n3c(=O)[nH]c4ccccc43)CC2)c1OC (stereo unspecified) | · | -2 | · | -75* | 87* | 73*
CCC1(CC)C(=O)NC(=O)N(CCc2ccccn2)C1=O | 1 | 7 | -8 | 1 | 40 | 1
CC12CC[C@H]3[C@@H](CCC4(O)C[C@H](O)CCC34/C=N/NC(=O)c3ccccc3Cl)C1(O)CCC2C1=CC(=O)OC1 (stereo partly specified) | 25 | -1 | -11 | -2 | -3 | 7
C[C@@H]1O[C@@H](O[C@H]2C[C@@H](O)[C@]3(CO)[C@H]4[C@H](O)C[C@]5(C)[C@@H](C6=CC(=O)OC6)CC[C@]5(O)[C@@H]4CC[C@]3(O)C2)[C@H](O)[C@H](O)[C@H]1O | 70* | 5 | 80* | 18 | 91* | 103*
O=C1NCN(c2ccccc2)C12CCN(C(c1nnnn1C1CCCCC1)C1CC1)CC2 (stereo unspecified) | · | 12 | · | -8 | 19 | -4
CCC(C)c1cnc(CC(C)C)c(=O)n1O (stereo unspecified) | · | -6 | · | -8 | 1 | 19
C[n+]1c(-c2ccccc2)c2cc(N)ccc2c2ccc(N)cc21 | 62* | 67 | 0 | -9 | -8 | 74*
N#CC1(c2ccccc2)CCN(C2CC(=O)N(c3ccc(F)cc3)C2=O)CC1 (stereo unspecified) | -2 | 8 | 5 | 8 | -13 | 18
CC(C)(O)/C=C/C(=O)[C@](C)(O)C1[C@H](O)C[C@@]2(C)C3CC=C4C(C[C@H](O)[C@@H](O)C4(C)C)[C@]3(C)C(=O)C[C@]12C (stereo partly specified) | 71* | 46 | 27 | -75* | 71* | 61*
CCN1C(=O)CC(=O)N(CC)C1=S | · | -21 | -2 | 15 | 2 | 12
Cc1ccccc1-c1ccc2c(c1)C1c3c(-c4ccccc4)nnn3-c3ccccc3C(=O)N1CC2 (stereo unspecified) | · | -9 | · | 0 | -18 | -6
COC(=O)C1=C(c2ccccc2OCc2ccccc2)C[C@@H]2CC[C@H]1N2C(=O)NCc1cccc(C(F)(F)F)c1 | 7 | 14 | -2 | 15 | -3 | 35
O=C1NC(=S)SC1=Cc1ccc(N(CCCl)CCCl)cc1 | -7 | -15 | -12 | 12 | -19 | 20
CC(C)c1ccc(N2C(=O)CC(=O)NC2=O)cc1 | 8 | -10 | -5 | 1 | -9 | 12
Nc1ccccc1C(=O)OCC(=O)N1CCc2ccccc21 | -49 | -20 | -38 | -4 | -1 | -295
SMILES | TRPM1 prom inh | Shn3 inh set2 | LMP1 NFkB inh | KKLEB tox | CF NFkB block | Peg3 promoter
CCOC(=O)CC(SP1(=S)OCC2(CC=CCC2)CO1)C(=O)OCC (stereo unspecified) | -13 | 10 | 10 | -3 | -10 | -2
CC(=O)OC1CC(OC2C(O)CC(OC3C(O)CC(OC4CCC5(C)C(CCC6C5CCC5(C)C(C7=CC(=O)OC7)C(O)CC65O)C4)OC3C)OC2C)OC(C)C1OC1OC(CO)C(O)C(O)C1O (stereo unspecified) | 86* | 8 | 30 | -53* | 91* | 108*
Cc1ccc(C(=O)N2CC2C)cc1 (stereo unspecified) | 14 | -2 | 1 | 0 | -7 | -7
Cn1cccc1CN1CCN(C(=O)COc2ccccc2)CC1 | -15 | -20 | 9 | 6 | 3 | -1
C#C[C@]1(O)CC[C@H]2[C@@H]3CCC4=CC(=O)CC[C@]4(C)[C@H]3CC[C@@]21C | -11 | 6 | 81* | 36 | 11 | 3
O=C1CC(=O)N(c2ccc(Cl)cc2)C(=O)N1 | 12 | 16 | 64* | 7 | -14 | 4
N#CSCC(=O)N1c2ccccc2CCc2ccccc21 | 5 | 5 | -8 | -26 | 59* | 18
COc1ccc(CCN)cc1OC | 3 | 1 | 0 | -5 | -7 | 7
NCCc1ccc(OCc2ccccc2)c(OCc2ccccc2)c1 | 98* | 5 | -2 | -8 | 23 | 107*
CCC(=O)O[C@H]1CC[C@H]2[C@@H]3CCC4=CC(=O)CC[C@]4(C)[C@H]3CC[C@]12C | 2 | 13 | 87* | 8 | 2 | 53*
Cc1cccc(CN2CCN(Cc3ccc(Cl)cc3)CC2)c1 | -9 | 15 | 84* | -2 | -8 | 18
NC(Cc1ccc(O)cc1)C(=O)NN=Cc1ccc(N(CCCl)CCCl)cc1 (stereo unspecified) | 4 | 12 | 48* | -7 | 1 | -2
C[C@H](CO)N1C[C@H](C)[C@@H](CN(C)C(=O)Oc2ccccc2)OCc2cnnn2CCCC1=O | · | -32 | 3 | 9 | 2 | -3
CN1C(=O)C(C)(C2=CCCCC2)C(=O)NC1=S (stereo unspecified) | 3 | -6 | 1 | 2 | -8 | 93*
N=C(N)c1c(O)n(C2CCCCC2)c(=O)n(C2CCCCC2)c1=O | 20 | 45 | -13 | -20 | 27 | 77*
C[C@]12CC[C@H]3[C@@H](CC[C@]4(O)C[C@@H](O)CC[C@]34C=O)[C@@]1(O)CC[C@@H]2C1=CC(=O)OC1 | 86* | 2 | 38 | -33 | 62* | 94*
CC1(C)CC[C@]2(C)CC[C@]3(C)C4C[C@@H]5OO[C@@]6(O5)C(CCCC6(C)C)[C@]4(C)CC[C@@]3(C)C2C1 (stereo partly specified) | -18 | 14 | 4 | -2 | 56* | 1
C=C(C)CC1(CC)C(=O)NC(=S)NC1=O | · | -24 | · | -9 | 17 | -5
c1ccc2c(N3CCNCC3)cccc2c1 | -1 | 6 | 0 | 0 | -9 | -14
Cc1c2ccncc2c(C)c2c1[nH]c1ccccc12 | 89* | 17 | 11 | 10 | 83* | 102*
